We go through 64 molecules from PubChem BioAssay AID1835 (Johns Hopkins Ion Channel Center, 2009).

Out of some 2,400 compounds screened, about 750 (31%) were called active.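 The calls were made as follows: active = median signal gain over dofetilide-blocked control wells reaching their mean plus 3 SD, so readout 1 at least 0; inactive = the rest.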 The list shows a part of the results.

The target of the experiment is Voltage-gated inwardly rectifying potassium channel KCNH2 (Homo sapiens) (UniProt Q12809). Nature of the experiment: modulators restoring hERG flux under dofetilide – cell-based, thallium flux, duplicate retest, dofetilide IC70, confirmation (AID 1835). Conditions: hERG cell line, FluxOR thallium flux, dofetilide-blocked; at 10 µM; hits give high values.
Voltage-gated inwardly rectifying potassium channel KCNH2 (Homo sapiens), sequence (Q12809 whole entry, looked up): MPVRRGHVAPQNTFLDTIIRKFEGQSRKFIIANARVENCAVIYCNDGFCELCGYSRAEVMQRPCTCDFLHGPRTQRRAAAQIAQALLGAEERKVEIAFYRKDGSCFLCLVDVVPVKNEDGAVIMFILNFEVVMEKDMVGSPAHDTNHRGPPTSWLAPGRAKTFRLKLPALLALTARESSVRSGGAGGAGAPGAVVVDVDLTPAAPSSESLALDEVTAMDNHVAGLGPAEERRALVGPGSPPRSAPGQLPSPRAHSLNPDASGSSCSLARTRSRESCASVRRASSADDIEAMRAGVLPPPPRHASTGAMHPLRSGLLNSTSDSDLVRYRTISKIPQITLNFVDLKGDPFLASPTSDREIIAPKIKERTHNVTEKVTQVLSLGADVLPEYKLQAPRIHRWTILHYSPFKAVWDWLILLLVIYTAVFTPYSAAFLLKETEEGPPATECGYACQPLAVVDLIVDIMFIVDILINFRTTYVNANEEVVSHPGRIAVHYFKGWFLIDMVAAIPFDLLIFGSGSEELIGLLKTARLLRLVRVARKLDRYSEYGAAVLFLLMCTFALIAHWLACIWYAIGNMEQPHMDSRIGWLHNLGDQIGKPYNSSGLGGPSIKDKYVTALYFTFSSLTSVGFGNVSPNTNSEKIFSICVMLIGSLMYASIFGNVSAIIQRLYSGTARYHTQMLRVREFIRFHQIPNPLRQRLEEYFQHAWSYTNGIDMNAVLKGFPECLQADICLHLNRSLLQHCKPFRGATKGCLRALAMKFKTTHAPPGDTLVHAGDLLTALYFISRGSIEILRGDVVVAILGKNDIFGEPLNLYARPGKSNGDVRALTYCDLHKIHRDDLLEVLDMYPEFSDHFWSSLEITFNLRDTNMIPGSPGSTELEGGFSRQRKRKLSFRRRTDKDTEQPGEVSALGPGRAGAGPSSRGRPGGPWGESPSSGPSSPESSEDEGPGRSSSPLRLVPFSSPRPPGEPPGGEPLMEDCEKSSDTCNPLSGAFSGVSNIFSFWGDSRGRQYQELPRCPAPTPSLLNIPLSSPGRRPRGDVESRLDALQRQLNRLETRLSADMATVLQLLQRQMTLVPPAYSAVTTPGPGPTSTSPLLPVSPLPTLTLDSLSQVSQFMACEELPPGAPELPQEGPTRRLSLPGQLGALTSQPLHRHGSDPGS
On to `CO/N=C(\CCC(=O)O)c1cccs1`, for which the activity increase over dofetilide control, less the hit threshold is -20% (inactive). Under `N=c1c2cn[nH]c2nc(SCC(=O)c2ccc(Br)cc2)n1-c1ccc(Br)cc1` stands -3% (inactive); under `O=C(NC(=S)N1CCN(c2c(Cl)cccc2[N+](=O)[O-])CC1)c1cccs1`, 2% (active); under `CC(NC(=S)NC1CCCCC1)c1ccccc1` (centres undefined), -11% (inactive). Under `CCOc1ccccc1C(=O)NC1CC2CCCC(C1)N2Cc1nnnn1Cc1ccco1` (centres undefined) stands -24% (inactive); under `S=c1nc[nH]c2c1sc1nc(N3CCOCC3)c3c(c12)CCCC3`, 58% (active); under `O=C(NC(=S)Nc1cccc(Cl)c1N1CCCCC1)c1cccs1`, -10% (inactive). Consider `O=C(CSc1cn(CC(=O)N2CCCC2)c2ccccc12)NCC1CCCO1` (centres undefined), for which the activity increase over dofetilide control, less the hit threshold is -28% (inactive).

As to `CCOC(=O)C(=CNc1cccc(C)n1)C(=O)OCC`, the activity increase over dofetilide control, less the hit threshold was 5% (active). Regarding `C=CCNC(=S)NC(=O)c1ccc(C)c(Br)c1`, the activity increase over dofetilide control, less the hit threshold is -8% (inactive). Take `O=C(O)Cn1cc(CN2CCOCC2)c2ccccc21`: the activity increase over dofetilide control, less the hit threshold is -22% (inactive).

Turning to `CCOC(=O)c1c(/N=C/C2=C(O)CCCC2=O)sc2c1CCCC2`, the activity increase over dofetilide control, less the hit threshold is -14% (inactive).

Take `CN(C)C(=O)c1cc(C(=O)c2ccc(Cl)cc2Cl)c[nH]1`: the activity increase over dofetilide control, less the hit threshold is -4% (inactive). Consider `CCSc1nnc(NC(=O)CC(C)C)s1`, for which the activity increase over dofetilide control, less the hit threshold was 3% (active).

In the case of `CC1CCN(C(=S)NC(=O)c2ccc(C(C)(C)C)cc2)CC1`, the activity increase over dofetilide control, less the hit threshold was 22% (active).

Regarding `O=C1C(=Cc2cccn2-c2ccc(O)cc2)C(=O)c2ccccc21`, the activity increase over dofetilide control, less the hit threshold is -18% (inactive). Turning to `C=CCn1c(O)c(N=NC(=S)Nc2ccc(OC)cc2)c2ccccc21`, the activity increase over dofetilide control, less the hit threshold was 4% (active). As to `O=C(COc1ccc(C(=O)c2ccccc2)cc1)Nc1cccnc1`, the activity increase over dofetilide control, less the hit threshold was 4% (active). As to `O=C(C1CC1)N1N=C(c2ccccc2)CC1(O)C(F)(F)C(F)(F)F` (centres undefined), the activity increase over dofetilide control, less the hit threshold is -11% (inactive).

On to `COC(=O)c1ccc(NC(=S)NC(=O)c2c(-c3ccccc3)noc2C)cc1`, for which the activity increase over dofetilide control, less the hit threshold is -15% (inactive). In the case of `Cc1cccc(NC(=S)NNC(=O)c2csc3c2CCC(C)C3)c1` (centres undefined), the activity increase over dofetilide control, less the hit threshold was -3% (inactive). For `COc1cc(NC(=O)CCCOc2ccc(Cl)cc2Cl)c(C(=O)O)cc1OC`, the activity increase over dofetilide control, less the hit threshold is -6% (inactive).

For the molecule `Cc1ccc(C(C)C)cc1OCCn1cncn1`, the activity increase over dofetilide control, less the hit threshold is -24% (inactive).

Turning to `O=C(c1ccco1)N(c1ccccn1)c1ccccn1`, the activity increase over dofetilide control, less the hit threshold is -13% (inactive). In the case of `Cc1ccc(C(=O)NNC(=S)NC(=O)c2ccc(Cl)cc2)cc1` it was -23% (inactive).

Consider `O=C(N/N=C/c1ccccc1[N+](=O)[O-])c1ccc(CN2CCOCC2)cc1`, for which the activity increase over dofetilide control, less the hit threshold is -4% (inactive). Regarding `CCCCCCc1cc2cc(-c3nnc(-c4ccccc4)o3)c(=O)oc2cc1O`, the activity increase over dofetilide control, less the hit threshold is -13% (inactive). Under `CC(C)CNC(=S)NC(=O)c1ccc(Cl)cc1` stands 19% (active). Consider `Cc1cccc(OCC(=O)NC(=S)N2CCCc3ccccc32)c1`, for which the activity increase over dofetilide control, less the hit threshold was -10% (inactive).

As to `O=c1ccn(Cc2ccc(F)cc2)c2ccnc(C(F)(F)F)c12`, the activity increase over dofetilide control, less the hit threshold was -15% (inactive). For `COc1cccc(C(=O)NNC(=O)C(=O)Nc2ccc(C)c(Cl)c2)c1`, the activity increase over dofetilide control, less the hit threshold was 54% (active). Under `COc1ccccc1-n1cnc2cc(NS(=O)(=O)c3ccc(Br)cc3)ccc21` stands -24% (inactive). For the molecule `CC(C)C(NC(=O)c1ccccc1)C(=O)N/N=C\c1ccco1` (centres undefined), the activity increase over dofetilide control, less the hit threshold was -17% (inactive).

As to `CCOCCCNC(=O)C(NC(=O)Cc1cccs1)c1ccc(C)cc1` (centres undefined), the activity increase over dofetilide control, less the hit threshold is -21% (inactive). Regarding `CC(C)(C)c1csc(NC(=O)C2=COCCO2)n1`, the activity increase over dofetilide control, less the hit threshold is -17% (inactive). Turning to `CCCCOC(=O)c1ccc(NC(=S)NC(=O)c2c(Br)c(C)nn2C)cc1`, the activity increase over dofetilide control, less the hit threshold is 38% (active). In the case of `COc1ccc(CCNC(=O)c2ccc3c(c2)OCO3)cc1`, the activity increase over dofetilide control, less the hit threshold is -16% (inactive). `NC(=O)c1nsc(C(=O)N(CC(=O)NCc2ccccc2)c2ccc(F)cc2)c1N`: the activity increase over dofetilide control, less the hit threshold was -22% (inactive). Under `CCC(=O)NC(=S)NNC(=O)c1ccccc1[N+](=O)[O-]` stands -3% (inactive); under `COc1ccc(C(=O)NCC(=O)OCn2nnc3ccccc3c2=O)cc1OC`, -24% (inactive); under `Cc1c(C(=O)NC(=S)NCc2cccnc2)oc2ccccc12`, -7% (inactive). As to `Cc1ccccc1-n1c(SCC(=O)N(C)C2CCS(=O)(=O)C2)nnc1-c1ccncc1` (centres undefined), the activity increase over dofetilide control, less the hit threshold was -8% (inactive). In the case of `CCCc1nc(SCC(=O)Nc2cc(C)on2)c2ccccc2n1` it was -10% (inactive); in that of `CCc1ccc(/C=c2\s/c(=C\C(=O)C(C)(C)C)[nH]c2=O)cc1`, -6% (inactive).

Regarding `O=C(Nc1ccc2[nH]c(=S)sc2c1)Nc1ccccc1F`, the activity increase over dofetilide control, less the hit threshold is -16% (inactive). Take `Cc1ccc(C2C(C#N)=C(N)OC3=C2C(=O)CC(C)(C)C3)s1` (centres undefined): the activity increase over dofetilide control, less the hit threshold was -4% (inactive). In the case of `CCC1CCCCN1C(=S)NC(=O)c1cccc([N+](=O)[O-])c1` (centres undefined) it was 36% (active); in that of `CC(=O)Oc1c(-c2ccc(Br)o2)oc2ccccc2c1=O`, 66% (active); in that of `COc1ccccc1NC1=C(NC(C)=O)C(=O)c2ccccc2C1=O`, -7% (inactive). On to `CCCOc1ccc(C2NC(=S)NC(c3ccccc3)=C2C(=O)Nc2ccc(C)cc2)cc1OC` (centres undefined), for which the activity increase over dofetilide control, less the hit threshold was -5% (inactive).

`O=C(CCn1c(=S)[nH]c2cc3c(cc2c1=O)OCO3)NCc1ccc(Cl)cc1`: the activity increase over dofetilide control, less the hit threshold is -8% (inactive). Turning to `COc1ccc(-c2ccc(/C=N/NC(=O)c3cccnc3)o2)c([N+](=O)[O-])c1`, the activity increase over dofetilide control, less the hit threshold is 1% (active). As to `CCNC(=O)C/C(C)=N/NC(=O)C(=O)Nc1ccc(CC)cc1`, the activity increase over dofetilide control, less the hit threshold was 9% (active). With `O=C(COc1ccc(Cl)cc1)N1CCN(Cc2ccc3c(c2)OCO3)CC1`, the activity increase over dofetilide control, less the hit threshold is -17% (inactive). On to `O=c1c2cc(Br)ccc2nc(-c2ccc(Cl)cc2)n1O`, for which the activity increase over dofetilide control, less the hit threshold was 101% (active). Consider `O=C(O)C1C2CCC(O2)C1C(=O)Nc1ccc(F)c(Cl)c1` (centres undefined), for which the activity increase over dofetilide control, less the hit threshold was -7% (inactive).

As to `Cc1ccc(C(C)NC(=O)c2cccs2)cc1C` (centres undefined), the activity increase over dofetilide control, less the hit threshold is -21% (inactive). In the case of `O=C(N/N=C\c1coc2ccccc2c1=O)c1ccco1` it was -24% (inactive); in that of `Cc1ccccc1-c1nnn(CC(=O)NCc2ccc3c(c2)OCO3)n1`, -13% (inactive).

For the molecule `CC(Nc1ccc(F)cc1)=[N+](C)CCNS(=O)(=O)c1ccc(Cl)cc1`, the activity increase over dofetilide control, less the hit threshold was -3% (inactive). With `Cc1ccc(S(=O)(=O)NC(=S)NC2CCCCC2)cc1`, the activity increase over dofetilide control, less the hit threshold is 3% (active).

For the molecule `O=c1c2[nH]c3ccccc3c2nc2n1CCCS2`, the activity increase over dofetilide control, less the hit threshold was 3% (active). `CCc1cc2c(=O)n(CCC(C)C)c(=S)[nH]c2s1`: the activity increase over dofetilide control, less the hit threshold is 71% (active).

For the molecule `C=CCc1cc(Cl)ccc1OCCOCCN(C)C`, the activity increase over dofetilide control, less the hit threshold was -19% (inactive).
